Compound activity deposited in PubChem by National Center for Advancing Translational Sciences (NCATS).
This is a sample that favours compounds with a hit; in the whole collection about 9.2% have one here.
ELG1 genotox: inducers of genotoxicity in HEK293T ELG1-luciferase cells. HEK293T ELG1-luciferase reporter, luminescence, 16 h. Potency, µM (highest dose often 46 µM), without a hit: at the top dose activity change, positive = activation, hits mostly activators. 1.3% of 330,000 active. AID 504466; also: % of control where 0% means no effect; nearly all actives have a fitted effect of over 60% in size
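Luminescence read-out: rising ELG1-luciferase signal, reflecting elevated ELG1 protein under genetic stress, flags genotoxic compounds. Cells were treated for 16 hr at 37 °C before ONE-Glo detection.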
ELG1 repair inh: inhibitors of ELG1-dependent DNA repair in HEK293T cells; HEK293T ELG1-luciferase reporter, luminescence, 16 h; DNA damage induced by 5-fluorouridine; 2.3% of 330,000 active; Potency, µM (highest dose often 46.1 µM), without a hit: at the top dose activity change, negative = inhibition, most hits filed as inhibitors; also: % is scaled to controls: 0 for no effect and ±100 for the full control effect; nearly all actives have a fitted effect of over 55% in size
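Luminescence from the luciferase reporter, measured 30 min after ONE-Glo reagent at room temperature, was the read-out. Beforehand, 2,000 cells per well were exposed for 16 hr at 37 °C to 5-fluorouridine together with compound or vehicle.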
SMN2 splice enh: enhancers of SMN2 splice variant expression; 2.8% of 210,000 active; Potency, µM (titrated, usually from 46.1 µM), without a hit: at the highest dose activity change, positive = activation, most hits filed as activators; HEK293 SMN2-luciferase splicing reporter, luminescence, 30-36 h; AID 1458; also: % of control where 0% means no effect; nearly all actives have a fitted effect of over 55% in size
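HEK293 cells carry an SMN2 minigene-luciferase reporter in which exon 7 inclusion puts luciferase in frame. Cells were seeded at 2000 cells/well, attached for 10-12 hours, then exposed to compounds for 30-36 hours at 37C before ONE-Glo luminescence.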
NPC1 prom act: activators of NPC1 promoter; Huh7 NPC1 promoter luciferase reporter, 24 h; 2.4% of 320,000 active; Potency, µM (doses to about 9.22 µM), for inactives: at the top dose activation, hits mostly activators; AID 485313; also: % of control where 0% means no effect; nearly all actives have a fitted effect of over 60% in size
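Luminescence read-out of NPC1 promoter-driven luciferase in stably transfected Huh7 cells; compounds delivered in DMSO and left 24 h at 37C, 5% CO2, qHTS titration format.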
FLuc counter: counter-screen for miR-21 project: firefly luciferase inhibitors or activators; P08659; purified FLuc, Km substrates, luminescence inhibition; Potency, µM (top dose mostly 57.5 µM), without a hit: at the highest dose activity change, negative = inhibition, hits mostly inhibitors; 6.9% of 360,000 active; AID 588342;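 also: plate controls were vehicle for no effect and reference inhibitor for full effect; nearly all actives have a fitted effect of over 55% in size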
Target sequence (P08659 whole entry, looked up): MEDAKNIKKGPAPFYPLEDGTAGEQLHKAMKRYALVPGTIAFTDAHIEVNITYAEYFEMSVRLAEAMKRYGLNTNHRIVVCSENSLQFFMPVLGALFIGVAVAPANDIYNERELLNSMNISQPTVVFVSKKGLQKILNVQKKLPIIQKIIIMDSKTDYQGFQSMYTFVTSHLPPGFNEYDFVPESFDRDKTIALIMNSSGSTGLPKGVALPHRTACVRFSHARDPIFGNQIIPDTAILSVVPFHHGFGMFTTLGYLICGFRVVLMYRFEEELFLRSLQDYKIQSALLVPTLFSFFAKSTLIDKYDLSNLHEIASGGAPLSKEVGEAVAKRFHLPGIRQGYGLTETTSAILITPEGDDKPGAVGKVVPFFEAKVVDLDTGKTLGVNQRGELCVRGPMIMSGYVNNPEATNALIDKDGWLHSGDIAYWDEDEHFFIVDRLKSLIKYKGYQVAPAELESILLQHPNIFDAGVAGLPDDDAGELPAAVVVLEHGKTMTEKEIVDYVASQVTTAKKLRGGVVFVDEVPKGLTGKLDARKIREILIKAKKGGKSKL
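Biochemical qHTS of compounds, final roughly 60 µM downward over six points, against 10 nM purified firefly luciferase using Km concentrations of substrates (10 uM D-luciferin, 10 uM ATP) in Tris acetate pH 7.5 buffer; luminescence output.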
Rab9 promoter act: Rab9 promoter activation; Huh7 Rab9 promoter-luciferase reporter, luminescence, 24 h; Potency, µM (titrated, usually from 9.22 µM), without a hit: top-dose activation, negative = inhibition, most hits filed as activators; 2.8% of 320,000 active; AID 485297; also: % of control where 0% means no effect; nearly all actives have a fitted effect of over 60% in size
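Measured in stably transfected Huh7 cells bearing a Rab9 promoter–luciferase construct: 24 h compound treatment at 37 °C, followed by luminescence detection.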
Active calls of the source: *. Calls follow the shape of the dose curve; as a rule, active = well fitted curve in the direction sought with a large enough effect; inconclusive = small, poorly fitted or top-dose-only effect, or another doubt; inactive = no such curve, though single readings can be large; an effect the other way counts as inactive or inconclusive. Potency is read from the fitted curve at half-maximal effect.

`CCn1c(C)nc2cc(C(=O)N/N=C(\C)c3ccc(OC)cc3O)ccc21` gave ELG1 genotox -0.3%, ELG1 repair inh 7.3µM*, SMN2 splice enh -84.5%, NPC1 prom act -34.1%, FLuc counter inconclusive and Rab9 promoter act -25.3%.
For Cc1ccc(-n2[nH]c(C)c(C=NC34CN5CN(CN(C5)C3)C4)c2=O)cc1C the results were SMN2 splice enh 11.7% and FLuc counter -5.6%.
Screening CCOc1ccc(N(CC)C(=O)CSc2n[nH]c(-c3ccccc3)n2)cc1 returned FLuc counter -19.4%.
CCc1ccc2c(c1)[C@H]1OCC[C@H]1[C@@H](c1cccs1)N2 was read as ELG1 genotox 2.7%, ELG1 repair inh -1.0%, SMN2 splice enh -22.9%, NPC1 prom act -15.5%, FLuc counter 15.1µM* and Rab9 promoter act -22.5%.
Oc1ccc(-c2nccc(-c3ccc(Cl)cc3)n2)cc1 was read as ELG1 genotox inconclusive, ELG1 repair inh inconclusive, SMN2 splice enh 11.9%, NPC1 prom act 2.0%, FLuc counter 16.9µM* and Rab9 promoter act 13.2%.
Screening O=C(Cc1cccs1)N1CCN(S(=O)(=O)c2ccc(Br)cc2)CC1 returned ELG1 genotox -1.0%, ELG1 repair inh -1.5%, SMN2 splice enh -18.4%, NPC1 prom act -2.2%, FLuc counter 2.0% and Rab9 promoter act 1.4%.
`CCN1CCN(c2ccc(NC(=O)c3ccc4c(c3)OCCO4)cc2C)CC1` gave ELG1 genotox inconclusive, ELG1 repair inh inconclusive, NPC1 prom act 2.82µM*, FLuc counter 6.75µM* and Rab9 promoter act 1.58µM*.
Screening COc1ccc2c(c1OC)C(=O)N1C2SC(C)(C)[C@H]1C(=O)NCC(C)C (some centres not stated) returned ELG1 genotox -1.9%, ELG1 repair inh 3.0%, NPC1 prom act 0.8%, FLuc counter 4.9% and Rab9 promoter act 11.1%.
Screening CCCCCc1ccc(-c2ccc(Br)cc2)nc1 returned SMN2 splice enh -1.5% and FLuc counter 2.13µM*.
`COc1ccc(/C=C/c2nnc(NC(=O)c3ccco3)s2)cc1` gave ELG1 genotox 6.9%, ELG1 repair inh 0.9%, NPC1 prom act -7.7%, FLuc counter 2.69µM* and Rab9 promoter act -1.6%.
For CC(=O)c1cccc(NC(=O)c2nc3ccccc3n(C)c2=O)c1 the results were SMN2 splice enh 23.5% and FLuc counter 3.79µM*.
`CC(=O)N1CCc2c(sc(NC(=O)C3COc4ccccc4O3)c2C(N)=O)C1` (configuration not stated) gave ELG1 genotox 20.4%, ELG1 repair inh -7.2%, NPC1 prom act 10.0%, FLuc counter -18.3% and Rab9 promoter act 10.9%.
O=C(Nc1scc(-c2ccccc2)c1C(=O)O)c1ccco1 was read as ELG1 genotox inconclusive, ELG1 repair inh inconclusive, SMN2 splice enh inconclusive, NPC1 prom act 17.1%, FLuc counter 10.7µM* and Rab9 promoter act 28.6%.
For C/C(=N\NC(=O)CC1N=C(Cc2ccccc2)NNC1=O)c1ccc(Br)cc1 (configuration not stated) the results were ELG1 genotox -0.3%, ELG1 repair inh 13.3%, NPC1 prom act 4.5%, FLuc counter 1.5% and Rab9 promoter act -10.0%.
Screening CCCCCCCCCCOC(=O)NC1CCS(=O)(=O)C1 (configuration not stated) returned ELG1 genotox -8.3%, ELG1 repair inh 23.1µM*, SMN2 splice enh -28.8%, NPC1 prom act -3.8%, FLuc counter -10.6% and Rab9 promoter act 0.1%.
COc1ccc(CN2C(=NC(=O)C3CCCO3)SC3CS(=O)(=O)CC32)cc1OC (configuration not stated) was read as ELG1 genotox -0.8%, ELG1 repair inh 6.1%, NPC1 prom act -3.6%, FLuc counter -0.9% and Rab9 promoter act -4.8%.
